Our source for the growth values is PubChem BioAssay (NCI).

Structures are written as SMILES. This is part of a sample that, as a whole, favours compounds with a hit. Of some 83,000 tested, about 20% had one in any assay.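 Growth was measured after 48 h exposure to one concentration of compound in 96-well plates. Values under 10 count as active.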 Values without a mark were called inactive. The source made the active and inactive calls.

Some test systems named below: HCT-15 colon; HT29 colon; SNB-75 CNS; SNB-19 CNS; U251 CNS; PC-3 prostate; UACC-62 melanoma; LOX IMVI melanoma; SK-MEL-28 melanoma; SK-MEL-5 melanoma.
Common to all, as to assay: NCI-60 one-dose screen, 48 h (100 = growth as untreated, 0 = no growth, -100 = all killed)
What all share (settings): 10 µM unless noted

`COc1cc(NC(=O)COc2ccccc2)c(C(N)=O)cc1OC`: the growth with HCT-15 colon was 30.1%; with HT29 colon, 1.53% (active); in the test on SNB-75 CNS it was 17.9%; in the test with SNB-19 CNS, 56%; in the test with U251 CNS, 17.8%; with PC-3 prostate, 30.7%. Also, the growth with UACC-62 melanoma was 51.9%; in the test with LOX IMVI melanoma it was 59.1%; with SK-MEL-28 melanoma it was 70.1%.
For the molecule `Clc1ccc(Nc2ccnc(N3CCN(c4ccnc5cc(Cl)ccc45)CC3)n2)cc1`, the growth in the test on HCT-15 colon was 20.4%; in the test with HT29 colon, 32.2%; with SNB-75 CNS it was 27.7%; in the test with SNB-19 CNS, 58.2%; with U251 CNS, 51.9%; with PC-3 prostate it was 37.7%. The growth was 31.3% with UACC-62 melanoma and 63.8% in the test on SK-MEL-28 melanoma.
With `NC(=O)c1cc(I)ccc1NC(=O)COc1ccc(Cl)cc1Cl`, the growth in the test on HCT-15 colon is 62.8%; with HT29 colon, 85.1%; in the test on SNB-75 CNS it was 113%; in the test with SNB-19 CNS, 98.7%; with U251 CNS it was 89.5%; in the test with PC-3 prostate, 86.4%. Moreover, the figures for the growth in the test on UACC-62 melanoma, in the test with LOX IMVI melanoma and with SK-MEL-28 melanoma were 83.1%, 93.3% and 99.3%, respectively.
`O=C(COc1ccc(/C=C2\CSc3ccccc3C2=O)cc1)c1ccc(Cl)cc1`: the growth in the test on HCT-15 colon is 108%; with HT29 colon, 121%; in the test on SNB-75 CNS, 108%; in the test with SNB-19 CNS, 92.3%; with U251 CNS it was 104%; in the test with SK-MEL-5 melanoma, 116%. Besides, the results for the growth with UACC-62 melanoma, in the test on LOX IMVI melanoma and in the test with SK-MEL-28 melanoma were 83%, 95% and 124%, respectively.
With `COc1ccccc1/C=C/C(=O)/C=C/c1ccccc1O`, the growth with HCT-15 colon is -17.7% (active); in the test on HT29 colon, -41.8% (active); in the test on SNB-75 CNS, 31.3%; in the test on SNB-19 CNS it was 31.8%; in the test with U251 CNS, -78.9% (active); in the test on SK-MEL-5 melanoma, 63.7%. The growth was -58.9% (active) with UACC-62 melanoma and -67.7% (active) with LOX IMVI melanoma.
For `COc1ccc(/C=C2\CN(Cc3cn(CCCNc4ccnc5cc(Cl)ccc45)nn3)C/C(=C\c3ccc(OC)c(OC)c3)C2=O)cc1OC`, the growth in the test on HCT-15 colon is 9.96% (active); in the test with HT29 colon, -40.1% (active); in the test on SNB-75 CNS it was 42.6%; with SNB-19 CNS it was 33%; in the test on U251 CNS, 0.724% (active); with SK-MEL-5 melanoma, 5.86% (active). Moreover, the figures for the growth with LOX IMVI melanoma and in the test on SK-MEL-28 melanoma were -68.9% (active) and 40.1%, respectively.
Consider `O=S(=O)(/N=C1C=C/C(=N\S(=O)(=O)c2ccccc2)c2ccccc2\1)c1ccccc1`, for which the growth was 106% in the test on HCT-15 colon; 118% with HT29 colon; 96.1% with SNB-75 CNS; 116% in the test with SNB-19 CNS; 92.6% in the test on U251 CNS; 79.6% with PC-3 prostate. Further, the figures for the growth in the test on UACC-62 melanoma, with LOX IMVI melanoma and with SK-MEL-28 melanoma were 104%, 68.9% and 101%, respectively.
With `COc1ccc(C(=O)COc2cccc(/C=C3\CSc4ccc(C)cc4C3=O)c2)cc1`, the growth in the test with HCT-15 colon is 84.8%; in the test with HT29 colon, 101%; in the test with SNB-75 CNS it was 95%; in the test on SNB-19 CNS it was 97%; in the test on U251 CNS, 97%; in the test on SK-MEL-5 melanoma, 88.2%. Further, the growth in the test on UACC-62 melanoma is 75.2%; in the test with LOX IMVI melanoma, 74.2%; in the test with SK-MEL-28 melanoma it was 120%.
Turning to `CCCN(CCC)c1ccc(/C=C/c2ccc3cc(OCC)ccc3n2)cc1`, the growth was 78.6% in the test on HCT-15 colon; 66.7% with HT29 colon; 98.6% with SNB-75 CNS; 90% in the test with SNB-19 CNS; 74.9% with U251 CNS; 78.3% in the test on SK-MEL-5 melanoma. The growth with UACC-62 melanoma was 86.6%; with LOX IMVI melanoma, 97.6%; in the test on SK-MEL-28 melanoma, 64.8%.
With `CC(=O)Nc1ccc(Sc2ccc([N+](=O)[O-])o2)cc1`, the growth was 2.17% (active) in the test with HCT-15 colon; 26.4% in the test on HT29 colon; 58.3% with SNB-75 CNS; 118% with SNB-19 CNS; 31.9% with U251 CNS; 58.9% in the test on PC-3 prostate. In the test on LOX IMVI melanoma, the growth is 5.12% (active).
